# Measured values taken from PubChem BioAssay AID489025 (Southern Research Specialized Biocontainment Screening …, 2010).
# The whole screen tested about 2,300 compounds, of which about 790 (34%) were called active. No rule for the calls is given here. This is one part of the list. Where a call stands in place of a potency, no number is given. Potency and affinity values are given separately.
# Test: THP-1 cell cytotoxicity, dose response, cytotoxicity control for non-replicating M. tuberculosis project (AID 489025)
# Conditions: THP-1 cell viability; series mostly up to 40 µM
row,Structure (SMILES),outcome
1,Cc1nnc(N/N=C/c2ccc(-c3ccccc3F)o2)n1N,inactive
2,CN1C(c2ccccc2)CC(=NO)CC1c1ccccc1 (configuration not stated),inactive
3,CC(CN1CCOCC1)OC(=O)c1ccc2c(c1)OCCO2 (configuration not stated),inactive
4,O=C(COC(=O)Cc1ccc(Br)cc1)Nc1ccc(N2CCOCC2)cc1,inactive
5,Cc1[nH]n2c(=O)c3c(nc2c1-c1ccccc1)CCCC3,inactive
6,N/C(=N\OC(=O)CC1CCCCC1)c1ccncc1,inactive
7,CCOC(=O)CN(C#N)c1nc(N(C)C)nc(N(C)C)n1,inactive
8,CCOc1ccc(/C=N/OCC(=O)Nc2ccc3c(c2)OCO3)cc1,inactive
9,O=C(N/N=C/c1ccc[nH]1)c1ccc2c(c1)OCO2,inactive
10,O=C(COc1ccc(F)cc1)Nc1ccc2c(c1)OCCO2,inactive
11,O=C(N/N=C/c1coc2ccccc2c1=O)c1ccc(Cl)cc1,inactive
12,O=C(NCCc1c[nH]c2ccccc12)c1cc2ccccc2oc1=O,inactive
13,Cc1nnc(SCCC(=O)Nc2ccc(Cl)cc2)o1,inactive
14,O=C(Nc1ncc2c(n1)-c1ccccc1OC2)c1ccc(F)cc1,inactive
15,O=C(Cc1ccccc1)Nc1ccc(C(=O)NCC2COc3ccccc3O2)cc1 (configuration not stated),inactive
16,O=C(COC(=O)CCc1c[nH]c2ccccc12)NCc1ccc(Cl)cc1,inactive
17,COc1ccc(OC(=O)CCc2c[nH]c3ccccc23)cc1,inactive
18,O=C(COC(=O)CCc1c[nH]c2ccccc12)NCc1ccc2c(c1)OCO2,inactive
19,N#Cc1ccc(COC(=O)CCc2c[nH]c3ccccc23)cc1,inactive
20,Cc1cc(C)c2sc(NC(=O)C3=COCCO3)nc2c1,inactive
21,O=c1cc(-c2ccncc2)oc2c1ccc1ccccc12,inactive
22,Cc1ccc(N/N=C2\CS(=O)(=O)N(C)c3ccsc32)cc1,inactive
23,CCCCOC(=O)C1CCCC(C(=O)OCCCC)N1 (configuration not stated),inactive
24,CCN1CCC(=NNC(=O)c2ccco2)CC1,inactive
25,CCOC(=O)c1ccc(N=CC2=C(O)CC(C)(C)CC2=O)cc1,inactive

row,Structure (SMILES),outcome
1,CCCn1nnnc1NC(=O)COc1ccc(Br)cc1,inactive
2,CCCn1nnnc1NC(=O)c1cc(Cl)ccc1Cl,inactive
3,CCOC(=O)C(C)Oc1cc(Cl)c(C=O)cc1OC (configuration not stated),inactive
4,CSc1ccc(N=Nc2c(C)[nH]n(C)c2=O)cc1,inactive
5,Cc1ccc(N=Nc2c(C)[nH]n(C(N)=S)c2=O)cc1,inactive
6,CCc1cc2c(=O)n(C(C)C(=O)OC3CCCCC3)cnc2s1 (configuration not stated),inactive
7,CC(C)(C)C(=O)COc1ccccc1[N+](=O)[O-],inactive
8,CC1CCCN(CCCOc2ccc([N+](=O)[O-])cc2)C1 (configuration not stated),inactive
9,COc1ccccc1OCCNC(=O)c1cc([N+](=O)[O-])cc([N+](=O)[O-])c1,inactive
10,Cc1cccc(NC(=O)CCSc2nnc(Cc3ccccc3)o2)c1,inactive
11,CCN1C(=O)CC(N2CCC(c3nc4ccccc4[nH]3)CC2)C1=O (configuration not stated),inactive
12,CCOC(=O)C(=CNNc1cccc(Cl)c1)C(=O)OCC,inactive
13,Cc1ccc2[nH]c3c(c2c1)CCCC3NCCO (configuration not stated),inactive
14,Cc1ccc2c(c1)c1c3n2CCN=C3CCC1,inactive
15,OCC1(CCOc2ccccc2)CCN(Cc2cc(Cl)ccc2O)CC1,inactive
16,COc1ccc(C2(O)CCN(CCCCOc3ccccc3)CC2)cc1,inactive
17,COc1cc(NCCC(=O)c2cccs2)c(OC)cc1Cl,inactive
18,Cc1cc(=O)n2cccc(O)c2n1,inactive
19,CC(C)(C)c1ccc(NC(=O)COc2ccc(-n3ccnc3)cc2)cc1,inactive
20,Clc1ccc(SCCCCn2ccnc2)cc1,inactive
21,O=C(O)c1ccc(NS(=O)(=O)/C=C/c2ccccc2)cc1O,inactive
22,Cc1cc(C)cc(NC(=O)COC(=O)CC2CCCC2)c1,inactive
23,O=C(COc1ccc(Nc2ccccc2)cc1)OCC(=O)N1CCCCC1,inactive
24,COc1cccc(CC2(CO)CCCN(Cc3sc(N4CCCC4)nc3Cl)C2)c1 (configuration not stated),inactive
25,O=C(COc1ccc(Cl)cc1)Nc1ccc(Cl)cn1,inactive

row,Structure (SMILES),outcome
1,CCCc1nnc(-c2ccc(OC)cc2)o1,inactive
2,c1ccc(-c2n[nH]c(-c3ccccn3)n2)nc1,inactive
3,O=C(COc1ccc(Cl)cc1)Nc1ccccc1Cl,inactive
4,CC(C)(C)OC(=O)NCCc1nnc(S(=O)(=O)Cc2ccc(Cl)cc2Cl)o1,inactive
5,OCC#CCSc1nnc(-c2ccc(Br)cc2)o1,inactive
6,Cc1cccc(NCc2nnc(-c3ccccc3)o2)c1C,inactive
7,O=C(CCSc1ccccn1)c1ccccc1,inactive
8,CCOc1ccc(-c2ccc(SCC)nn2)cc1,inactive
9,O=C(NC1CCCC1)c1nc2c(nnn2Cc2cccc(Cl)c2)c(=O)[nH]1,inactive
10,CC(C)(C)c1ccc(OCCC(=O)OCC(=O)NC2CCCCC2)cc1,inactive
11,CC(C)(C)c1ccc(-c2nc(C#N)c(NCCCn3ccnc3)o2)cc1,inactive
12,N#Cc1nc(-c2cccs2)oc1NCCc1ccccc1,inactive
13,CCOCCOC(=O)COc1ccc2c(-c3ccccc3)cc(=O)oc2c1,inactive
14,CCc1nnc(NC(=O)CN2CCN(Cc3ccc(F)cc3)CC2)s1,inactive
15,Cc1ccc2nc(NC(=O)COC(=O)c3ccc(Br)o3)sc2c1,inactive
16,CC1CCN(C(=O)COC(=O)CCc2c[nH]c3ccccc23)CC1,inactive
17,COc1ccc2c3c(cccc13)OCC2=O,inactive
18,O=C1/C(=C/c2cccs2)COc2ccccc21,inactive
19,O=C(c1ccco1)N1CCN(c2ccc(F)cc2)CC1,inactive
20,O=S(=O)(NCc1cccnc1)c1ccc(Cl)c(Cl)c1Cl,inactive
21,Cc1cc(C=C2C(=O)NC(=S)NC2=O)c(C)n1C1CCCC1,inactive
22,CCCn1nnnc1NCc1ccc(CC)cc1,inactive
23,Cc1ccc(NCCC(=O)c2cccs2)cc1,inactive
24,CCCCCCCC(=O)NNC(=O)c1ccc(F)cc1,inactive
25,CCCCCCCC(=O)N/N=C(/C)c1c(O)cc(C)oc1=O,inactive

row,Structure (SMILES),outcome
1,Cc1ccc(-c2noc(CCCC(=O)Nc3cccnc3)n2)cc1,inactive
2,CCc1ccc(/C=N/NC(=O)c2ccccn2)cc1,inactive
3,O=C(N/N=C/C=C/c1ccccc1)c1ccccn1,inactive
4,CCCCn1nnc(NC(=O)COc2ccc(Cl)c(C)c2)n1,inactive
5,CCCOC(=O)c1ccc(NC(=O)c2ccccc2OC)cc1,inactive
6,CN1CCC(O)(c2ccc(Cl)cc2)C(C(=O)c2ccc(Cl)cc2)C1 (configuration not stated),inactive
7,CCN(CC)S(=O)(=O)c1ccc(C(=O)OCn2nnc3ccccc3c2=O)cc1,inactive
8,C/C(=N\NC(=O)c1ccco1)c1cc(Cl)sc1Cl,inactive
9,C=C1Cn2c(nnc2-c2ccc(Cl)cc2)S1,inactive
10,O=C(COc1ccccc1)NC1CCCCC1,inactive
11,Cc1ccc2nc(C)c3c(c2c1)COC3,inactive
12,O=C(OCn1nnc2ccccc2c1=O)C1CCCCC1,inactive
13,CCOC(=O)COc1ccc2c(c1)C(=O)CC1(CCCCC1)O2,inactive
14,CCOc1ccc(NC(=O)CCNC(=O)c2ccc(Br)cc2)cc1,inactive
15,O=C(c1ccc(-c2ccc([N+](=O)[O-])cc2)o1)N1CCN(S(=O)(=O)c2cccs2)CC1,inactive
16,CC1CCN(C(=O)c2ccc(-c3ccccc3Cl)o2)CC1,inactive
17,O=C(COc1cccc2ccccc12)Nc1nc2ccccc2[nH]1,inactive
18,CCCN(Cc1nnc(-c2ccccc2Cl)o1)C(=O)c1cc([N+](=O)[O-])cc([N+](=O)[O-])c1,inactive
19,Cc1ccc(OCC(=O)Nc2ccc([N+](=O)[O-])cc2)cc1,inactive
20,COc1ccc(CCOC(=O)c2ccc(N)c([N+](=O)[O-])c2)cc1,inactive
21,COc1ccc(C(=O)COC(=O)COc2ccc(C)c(C)c2)cc1,inactive
22,CC(C)CN(Cc1c(O)ccc2ccccc12)CC(C)C,inactive
23,Cn1c(=O)c2c(=O)cc(NNC(=O)CC#N)[nH]c2n(C)c1=O,inactive
24,O=C(C/C=N\OCc1ccc([N+](=O)[O-])cc1)Nc1ccccc1,inactive
25,CN(CC(=O)Nc1ccc(Cl)cc1)C1CCCCC1,inactive

row,Structure (SMILES),outcome
1,Cc1ccc(CO/N=C/c2c(O)cc(C)oc2=O)cc1,inactive
2,CS(=O)(=O)Nc1cccc2cccnc12,inactive
3,Cc1cc(C)n2nc(S(=O)(=O)Nc3c(Cl)cccc3Cl)nc2n1,inactive
4,CCSc1nc(O)c(C2OC(=O)c3c2ccc(OC)c3OC)c(=O)n1-c1ccccc1 (configuration not stated),inactive
5,COc1cc(C=O)ccc1OCCCCOc1ccccc1[N+](=O)[O-],inactive
6,COc1cc(/C=C/c2ccc3c([N+](=O)[O-])cccc3n2)ccc1OCC(=O)O,inactive
7,C=CCN(CC=C)CC(=O)Nc1ccc(S(N)(=O)=O)cc1,inactive
8,O=C(OCc1ccc([N+](=O)[O-])cc1)c1ccc2ccccc2n1,inactive
9,N#CC(C(=O)Nc1ccccc1)=C1Nc2ccccc2N1,inactive
10,CSCCC(=O)N1CCCC(CNC(=O)c2ccc(-c3ccccc3)cc2)C1 (configuration not stated),inactive
11,Cc1[nH]n(S(=O)(=O)Cc2ccccc2)c(=O)c1N=Nc1ccccc1Cl,inactive
12,O=C(NN=C(Cc1ccccc1)Cc1ccccc1)c1ccncc1,inactive
13,O=C(N/N=C/C=C/c1ccccc1)c1ccncc1,inactive
14,CN1/C(=C\C=N\NC(=O)c2cccnc2)C(C)(C)c2ccccc21,inactive
15,CCOC(=O)N1CCC(NC(=O)C2CCN(c3nc(-c4ccc(OC)cc4)no3)CC2)CC1,inactive
16,CCOC(=O)C1CCCN(Cc2nc(Cc3ccccc3Cl)no2)C1 (configuration not stated),inactive
17,CCCNC(=O)OCC12CC3CC(CC(C3)C1)C2,inactive
18,O=C(CCCOc1ccccc1)OCn1nnc2ccccc2c1=O,inactive
19,COc1ccccc1N1CCN(C(=O)CCn2c(=O)[nH]c3ccsc3c2=O)CC1,inactive
20,Cc1ccc(C(=O)COC(=O)c2cccs2)cc1,inactive
21,Cc1ccc(C(=O)CCC2CCCC2=O)cc1 (configuration not stated),inactive
22,COc1ccc(-c2[nH]ncc2CN2CCCCCCC2)c(OC)c1,inactive
